Records with an inconclusive call do not appear. Active and inactive are the calls of the source. Unless noted, calls follow the shape of the dose curve; as a rule, active = well fitted curve in the direction sought with a large enough effect; inconclusive = small, poorly fitted or top-dose-only effect, or another doubt; inactive = no such curve, though single readings can be large; an effect the other way counts as inactive or inconclusive.
Tests used:
[1] = S16 Schwann cell PMP22 intronic element firefly luciferase assay (AID 624032); also: nearly all actives have a fitted effect of over 30% in size; also: potency is read from the fitted curve at half-maximal effect;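 as to activity change, negative = inhibition: plate controls were DMSO for no effect and PTC124 positive control mean for full effect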
Method in brief: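 Rat S16 Schwann cells stably carrying a PMP22 intronic element-driven Fluc reporter were seeded overnight, then exposed to compounds for 24 h at 37 °C. Luminescence was normalized to PTC124 (positive control) and DMSO (0% activity).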

C2A = assay: qHTS profiling for inhibitors of Plasmodium falciparum proliferation (AID 504749); also: nearly all actives have a fitted effect of over 60% in size; also: potency is read from the fitted curve at half-maximal effect; settings: P. falciparum in erythrocytes, SYBR Green DNA, 72 h; series mostly up to 12.8 µM
Method in brief: (§1)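 Fluorescence of SYBR Green-bound parasite DNA, read at 485/535 nm, served as the growth measure. Infected erythrocytes were cultured with compound 72 h; artemisinin (0.29 uM) and DMSO wells defined the normalization range.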

CP191 = assay: as above; settings: P. falciparum in erythrocytes, SYBR Green DNA, 72 h; series mostly up to 12.8 µM
Method in brief: as §1

CP192 = assay: as above; settings: P. falciparum in erythrocytes, SYBR Green DNA, 72 h; series mostly up to 28.7 µM
Method in brief: as §1

CP201 = assay: as above; settings: P. falciparum in erythrocytes, SYBR Green DNA, 72 h; series mostly up to 12.8 µM
Method in brief: as §1

CP250 = assay: as above; settings: P. falciparum in erythrocytes, SYBR Green DNA, 72 h; series mostly up to 12.8 µM
Method in brief: as §1

CP256 = assay: as above; settings: P. falciparum in erythrocytes, SYBR Green DNA, 72 h; series mostly up to 12.8 µM
Method in brief: as §1

CP262 = assay: as above; settings: P. falciparum in erythrocytes, SYBR Green DNA, 72 h; series mostly up to 12.8 µM
Method in brief: as §1

CP266 = assay: as above; settings: P. falciparum in erythrocytes, SYBR Green DNA, 72 h; series mostly up to 28.7 µM
Method in brief: as §1

CP329 = assay: as above; settings: P. falciparum in erythrocytes, SYBR Green DNA, 72 h; series mostly up to 12.8 µM
Method in brief: as §1

Dd2 = assay: as above; settings: P. falciparum in erythrocytes, SYBR Green DNA, 72 h; series mostly up to 12.8 µM
Method in brief: as §1

FAB9 = assay: as above; settings: P. falciparum in erythrocytes, SYBR Green DNA, 72 h; series mostly up to 12.8 µM
Method in brief: as §1

JCK = assay: as above; settings: P. falciparum in erythrocytes, SYBR Green DNA, 72 h; series mostly up to 12.8 µM
Method in brief: as §1

PC15 = assay: as above; settings: P. falciparum in erythrocytes, SYBR Green DNA, 72 h; series mostly up to 12.8 µM
Method in brief: as §1

PC49 = assay: as above; settings: P. falciparum in erythrocytes, SYBR Green DNA, 72 h; series mostly up to 12.8 µM
Method in brief: as §1

[2] = target: Cytochrome P450 2C9 (Homo sapiens) (UniProt P11712); assay: qHTS Assay for Inhibitors and Substrates of Cytochrome P450 2C9 (AID 883); also: nearly all actives have a fitted effect of over 60% in size; also: potency is read from the fitted curve at half-maximal effect; as to activity change, negative = inhibition: % is scaled to controls: 0 for no effect and ±100 for the full control effect
Chain of Cytochrome P450 2C9 (Homo sapiens) (P11712 whole entry, looked up): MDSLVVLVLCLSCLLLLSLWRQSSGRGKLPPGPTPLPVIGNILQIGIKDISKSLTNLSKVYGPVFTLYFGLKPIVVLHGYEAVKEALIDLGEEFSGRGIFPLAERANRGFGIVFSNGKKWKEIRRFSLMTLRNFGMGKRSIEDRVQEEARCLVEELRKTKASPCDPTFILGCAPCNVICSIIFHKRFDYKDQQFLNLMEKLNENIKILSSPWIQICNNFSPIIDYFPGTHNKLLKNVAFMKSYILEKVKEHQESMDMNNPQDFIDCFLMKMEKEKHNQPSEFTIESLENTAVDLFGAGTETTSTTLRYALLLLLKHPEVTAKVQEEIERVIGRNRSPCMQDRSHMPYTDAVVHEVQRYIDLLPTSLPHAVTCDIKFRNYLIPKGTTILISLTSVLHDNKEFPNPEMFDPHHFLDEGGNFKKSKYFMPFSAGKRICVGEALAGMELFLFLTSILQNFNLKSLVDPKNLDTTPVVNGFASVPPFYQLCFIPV
Method in brief: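 A luminogenic readout tracked human CYP2C9 (10nM) converting deoxyluciferin (100uM, at KM) in 25mM KPO4 during 60 min at 37C with regenerated NADPH. Values normalized to 57uM sulphaphenazole as complete inhibition.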

[3] = target: Pyruvate kinase (Leishmania mexicana) (UniProt Q27686); assay: qHTS Validation Assay for Inhibitors of Leishmania Mexicana Pyruvate Kinase (AID 945);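 also: 0% = DMSO only neutral control wells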
Chain of Pyruvate kinase (Leishmania mexicana) (Q27686 2-499 E452W): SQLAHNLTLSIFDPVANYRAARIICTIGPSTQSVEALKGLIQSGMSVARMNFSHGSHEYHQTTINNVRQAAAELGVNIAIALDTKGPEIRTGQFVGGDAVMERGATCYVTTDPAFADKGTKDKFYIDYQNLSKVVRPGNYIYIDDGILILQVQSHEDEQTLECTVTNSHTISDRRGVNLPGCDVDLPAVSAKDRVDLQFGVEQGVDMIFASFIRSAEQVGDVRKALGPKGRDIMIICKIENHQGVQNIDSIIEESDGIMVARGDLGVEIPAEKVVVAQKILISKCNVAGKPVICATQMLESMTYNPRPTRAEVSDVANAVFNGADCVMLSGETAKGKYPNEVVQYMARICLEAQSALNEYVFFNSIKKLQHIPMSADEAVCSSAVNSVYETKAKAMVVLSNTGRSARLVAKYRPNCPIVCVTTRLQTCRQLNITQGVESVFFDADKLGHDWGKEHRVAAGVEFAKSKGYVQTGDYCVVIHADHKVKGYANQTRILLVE
Method in brief: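 Substrate mix (0.5 mM PEP, 0.1 mM ADP, 7 mM MgCl2, 50 mM KCl, pH 7.2 imidazole) received compound by pin tool, then 0.2 nM LmPYK E451W. After 1 h at room temperature, PKLight was added and luminescence measured.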

[4] = target: Pyruvate kinase PKM (Homo sapiens) (UniProt P14618); assay: qHTS Assay for Activators of Human Muscle Pyruvate Kinase (AID 954; active = well fitted curve in the direction sought with a large enough effect, not every such curve was filed as active;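 also: 0% = uninhibited enzyme and -100% = no enzyme or full thiadiazolimine inhibition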)
Chain of Pyruvate kinase PKM (Homo sapiens) (P14618 whole entry, looked up): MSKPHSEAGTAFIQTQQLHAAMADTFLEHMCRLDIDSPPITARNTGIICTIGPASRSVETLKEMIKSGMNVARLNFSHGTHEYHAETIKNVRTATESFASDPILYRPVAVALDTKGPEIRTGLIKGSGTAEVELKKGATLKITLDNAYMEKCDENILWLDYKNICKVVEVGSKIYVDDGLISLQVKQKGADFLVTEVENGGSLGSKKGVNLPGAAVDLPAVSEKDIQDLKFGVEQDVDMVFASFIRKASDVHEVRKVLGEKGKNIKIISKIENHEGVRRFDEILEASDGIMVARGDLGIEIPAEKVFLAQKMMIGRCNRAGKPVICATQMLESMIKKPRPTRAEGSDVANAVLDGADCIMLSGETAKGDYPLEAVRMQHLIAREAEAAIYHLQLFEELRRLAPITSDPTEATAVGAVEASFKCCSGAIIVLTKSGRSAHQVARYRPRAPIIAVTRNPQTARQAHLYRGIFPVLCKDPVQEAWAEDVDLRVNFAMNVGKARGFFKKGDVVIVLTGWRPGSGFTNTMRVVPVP
Method in brief: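 ATP production by PKM2 detected via luciferase luminescence after 1 h room-temperature reaction (0.1 nM enzyme, PEP at Km 0.5 mM, ADP 0.1 mM, pH 7.2 imidazole buffer). Inhibition scaled to no-enzyme control; activation referenced to 0.3 nM enzyme wells.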

[5] = target: Alpha-galactosidase A (Homo sapiens) (UniProt P06280); assay: Counterscreen for Glucocerebrosidase Inhibitors: qHTS Assay for Human alpha-Galactosidase at pH 4.5 (AID 992); also: 0% is about no effect
Chain of Alpha-galactosidase A (Homo sapiens) (P06280 whole entry, looked up): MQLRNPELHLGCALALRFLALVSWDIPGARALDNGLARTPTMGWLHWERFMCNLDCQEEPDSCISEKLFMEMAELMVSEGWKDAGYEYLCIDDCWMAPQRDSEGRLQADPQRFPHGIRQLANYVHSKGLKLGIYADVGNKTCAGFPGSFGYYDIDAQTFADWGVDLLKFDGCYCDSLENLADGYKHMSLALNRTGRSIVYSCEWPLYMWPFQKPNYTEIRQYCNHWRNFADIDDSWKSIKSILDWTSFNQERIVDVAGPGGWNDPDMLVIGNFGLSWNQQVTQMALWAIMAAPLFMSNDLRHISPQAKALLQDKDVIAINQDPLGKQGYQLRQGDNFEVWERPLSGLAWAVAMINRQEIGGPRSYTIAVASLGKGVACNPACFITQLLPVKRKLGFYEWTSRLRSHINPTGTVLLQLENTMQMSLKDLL
Method in brief: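 Fluorogenic 1536-well qHTS at pH 4.5 (citrate, Tween-20): 2 nM enzyme, 80 uM 4-MU-alpha-galactoside, 20 min room temperature, NaOH/glycine stop. Titration 0.7 nM to 77 uM, data normalized to no-enzyme and full-activity controls, Hill-fitted AC50.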

[6] = target: alpha-glucosidase (Oryza sativa, rice) (UniProt Q653V4); assay: Counterscreen for Glucocerebrosidase Inhibitors: qHTS Assay for Rice alpha-Glucosidase at pH 5.0 (AID 997);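 also: 0% = full activity with enzyme and -100% = basal without enzyme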
Method in brief: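 Endpoint fluorogenic assay at pH 5.0: compounds (0.7 nM to 77 uM) titrated against 4 nM rice enzyme and 400 uM 4-MU-alpha-glucoside for 20 min at room temperature; NaOH/glycine stop, read ex 365/em 440 nm, Hill-fitted AC50.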

C[C@@H]1CCC[C@H](C)N1NC(=O)c1ccc(Cl)c(S(N)(=O)=O)c1
inactive: Potency [1] | Potency (C2A) | Potency (CP191) | Potency (CP192) | Potency (CP201) | Potency (CP250) | Potency (CP256) | Potency (CP262) | Potency (CP266) | Potency (CP329) | Potency (Dd2) | Potency (FAB9) | Potency (JCK) | Potency (PC15) | Potency (PC49)

C[N+](C)(C)CC(O)CC(=O)O (stereo unspecified)
inactive: Potency [1] | Potency (C2A) | Potency (CP191) | Potency (CP192) | Potency (CP201) | Potency (CP250) | Potency (CP256) | Potency (CP262) | Potency (CP266) | Potency (CP329) | Potency (Dd2) | Potency (FAB9) | Potency (JCK) | Potency (PC15) | Potency (PC49)

COc1ccccc1-c1ccc2ncnc(NCc3ccccc3)c2c1
active: Potency [2] 0.501 µM

CN(C)CC/C=C1\c2ccccc2CSc2ccccc21
active: Potency (Dd2) 1.78 µM
inactive: Potency [1] | Potency (C2A) | Potency (CP191) | Potency (CP192) | Potency (CP201) | Potency (CP250) | Potency (CP256) | Potency (CP262) | Potency (CP266) | Potency (CP329) | Potency (FAB9) | Potency (JCK) | Potency (PC15) | Potency (PC49)

CN1CCCC[C@@H]1CCN1c2ccccc2Sc2ccc(S(C)=O)cc21 (stereo partly specified)
inactive: Potency [1] | Potency (C2A) | Potency (CP191) | Potency (CP192) | Potency (CP201) | Potency (CP250) | Potency (CP256) | Potency (CP262) | Potency (CP266) | Potency (CP329) | Potency (Dd2) | Potency (FAB9) | Potency (JCK) | Potency (PC15) | Potency (PC49)

CN1[C@@H]2CC[C@H]1CC(OC(=O)[C@@H](O)c1ccccc1)C2 (stereo partly specified)
inactive: outcome [3] | outcome [4] | outcome [5] | outcome [6] | Potency (C2A) | Potency (CP191) | Potency (CP192) | Potency (CP201) | Potency (CP250) | Potency (CP256) | Potency (CP262) | Potency (CP266) | Potency (CP329) | Potency (Dd2) | Potency (FAB9) | Potency (JCK) | Potency (PC15) | Potency (PC49)

CN(C)C(=O)c1ccc(-c2nc(N(C)C)c3ccccc3n2)cc1
inactive: activity change, negative = inhibition [2] 29.4% [at 2.29 µM]

O=c1cnc2cnc(N3CCOCC3)nc2n1C[C@H]1CCCO1
inactive: Potency [2]

COCC(=O)N1CCC2(CC1)CN(Cc1nccs1)C2
inactive: Potency [2]

FC(F)(F)c1cc(CN2CC[C@@]3(CCCNC3)C2)cc(C(F)(F)F)c1
inactive: Potency [2]

N#CCCn1c(=O)c(-c2ccc(Cl)cc2)nc2cnc(Oc3cccc(Cl)c3)nc21
inactive: Potency [2]

Cc1cccc(CNc2cc(-c3cccc(NS(C)(=O)=O)c3)ncn2)c1
inactive: activity change, negative = inhibition [2] 33.9% [at 2.29 µM]

CC[C@@]12CCCN3CCc4c(n(c5ccccc45)C(=O)C1)[C@H]32
inactive: Potency [1] | Potency (C2A) | Potency (CP191) | Potency (CP192) | Potency (CP201) | Potency (CP250) | Potency (CP256) | Potency (CP262) | Potency (CP266) | Potency (CP329) | Potency (Dd2) | Potency (FAB9) | Potency (JCK) | Potency (PC15) | Potency (PC49)

COc1ccc(-c2nc3cnc(N4CCNCC4)nc3n(C3CC3)c2=O)cc1
active: Potency [2] 7.94 µM

CCCCCN(CCCCC)C(=O)[C@H](CCC(=O)O)NC(=O)c1ccc(Cl)c(Cl)c1
inactive: outcome [3] | outcome [4] | outcome [5] | outcome [6]
active: Potency [2] 3.98 µM

CCCN(CCC)C(=O)[C@@H](CCC(=O)O)NC(=O)c1ccccc1
inactive: outcome [3] | outcome [4] | outcome [5] | outcome [6] | Potency [1] | Potency (C2A) | Potency (CP191) | Potency (CP192) | Potency (CP201) | Potency (CP250) | Potency (CP256) | Potency (CP262) | Potency (CP266) | Potency (CP329) | Potency (Dd2) | Potency (FAB9) | Potency (JCK) | Potency (PC15) | Potency (PC49)

C=CCc1ccccc1OC[C@H](O)CNC(C)C
inactive: outcome [3] | outcome [4] | outcome [5] | outcome [6]

N[C@@H](CO)C(=O)NNCc1ccc(O)c(O)c1O
inactive: outcome [3] | outcome [4] | outcome [5] | outcome [6] | Potency [1] | Potency (C2A) | Potency (CP191) | Potency (CP192) | Potency (CP201) | Potency (CP250) | Potency (CP256) | Potency (CP262) | Potency (CP266) | Potency (CP329) | Potency (Dd2) | Potency (FAB9) | Potency (JCK) | Potency (PC15) | Potency (PC49)

COc1ccc([C@H]2Sc3ccccc3N(CCN(C)C)C(=O)[C@H]2OC(C)=O)cc1
inactive: outcome [3] | outcome [4] | outcome [5] | outcome [6]

O[C@@](CCN1CCCCC1)(c1ccccc1)C1CCCCC1
inactive: outcome [3] | outcome [4] | outcome [5] | outcome [6]

O=C(C1CCCCC1)N1CC(=O)N2CCc3ccccc3[C@@H]2C1
active: Potency [1] 36.1 µM
inactive: Potency [2]

CC[C@]1(C)CC(=O)NC1=O
inactive: outcome [3] | outcome [4] | outcome [5] | outcome [6] | Potency [1] | Potency (C2A) | Potency (CP191) | Potency (CP192) | Potency (CP201) | Potency (CP250) | Potency (CP256) | Potency (CP262) | Potency (CP266) | Potency (CP329) | Potency (Dd2) | Potency (FAB9) | Potency (JCK) | Potency (PC15) | Potency (PC49)

C[C@@](N)(Cc1ccc(O)c(O)c1)C(=O)O
inactive: outcome [3] | outcome [4] | outcome [5] | outcome [6]

CN(C)[C@@H]1C(=O)C(C(N)=O)=C(O)[C@]2(O)C(=O)C3=C(O)c4c(O)ccc(Cl)c4[C@H](O)[C@H]3C[C@@H]12
active: Potency (Dd2) 3.16 µM
inactive: Potency [2] | outcome [3] | outcome [4] | outcome [5] | outcome [6] | Potency [1] | Potency (C2A) | Potency (CP191) | Potency (CP192) | Potency (CP201) | Potency (CP250) | Potency (CP256) | Potency (CP262) | Potency (CP266) | Potency (CP329) | Potency (FAB9) | Potency (JCK) | Potency (PC15) | Potency (PC49)

From PubChem BioAssay (NCATS)
